# Data reported in ChEMBL document CHEMBL3988442, “University of Dundee, Small-Polar-MMV Screening Library” (2021).
# Screen size: about 48,000 compounds; about 13,000 (27%) showed an effect of 50% or more. Some of the results follow.
# Test system: Wolbachia pipientis
# Assay: Anti-Wolbachia Cell-Based Screen
# Format: functional
# Set-up: scale not given: in the data most compounds retested in dose-response had high values
# Settings: 5 µM
row,SMILES,Percent Effect [%]
1,O=S(=O)(CCNCc1cc(O)c2cc(F)ccc2n1)N1CCCC1,-19.62
2,O=C(C1CCCC1)N1CCN(Cc2nc(-c3ccco3)no2)CC1,3.823
3,Cc1c[nH]c(CN2CCC3(CCCN(Cc4ccc(F)c(F)c4)C3)C2)n1 (centres undefined),-10.55
4,CN1CCN(C(=O)CCc2ccccc2)Cc2cccnc21.O=C(O)C(F)(F)F,-4.699
5,O=C(NCCNc1cnccn1)N1CCc2ccccc2C1,3.9
6,CCCn1c(C)c(CC(=O)NC)c2c1CC(C)(C)CC2=O,-16.12
7,FC(F)(F)CCc1ccnc(N2CCN(CCc3ccncc3)CC2)n1,-22.6
8,COCc1nc2cc(NCc3ccc(CO)o3)ccc2o1,-0.637
9,CCc1noc(CS(=O)(=O)Cc2ccccc2Cl)n1,-7.562
10,CCc1ccc(CCNc2ncnc3c2CCN(C(=O)C2CC2)C3)cc1,-23.9
11,Cc1cccc(NC(=O)C2CCCN2C(=O)c2ccco2)c1C (centres undefined),-37.39
12,Cc1nccc(N2C[C@H](NC(=O)CNS(C)(=O)=O)[C@@H](C3CC3)C2)n1,-1.379
13,O=C(CCn1cncn1)NCC(c1ccco1)N1CCCC1 (centres undefined),144.5
14,CN(Cc1nncn1C)c1nccc(C2CCCC2)n1,-0.6799
15,COc1ccc(Br)cc1CN(C)c1nc2c(cnn2C)c(=O)[nH]1,-19.59
16,Cc1ccc(-c2csc(N)c2C#N)cc1,-4.785
17,Cc1nnc(N2CCC(NS(C)(=O)=O)CC2)c(C#N)c1C,4.066
18,COCCc1noc(CN(C)C2CCCN(c3ccc(C)nn3)C2)n1 (centres undefined),-2.157
19,CC(C)CC(=O)N1CC(=O)c2sc(NCCc3ccccc3)nc2C1,112.3
20,CS(=O)(=O)NCc1cc(-c2cc(F)cc(F)c2)nc(N2CCCC2)n1,85.03
21,CN1CCN(C)C2(CCN(Cc3ccsc3)CC2)C1=O.O=C(O)C(F)(F)F,105.2
22,CCc1cnc(NCC(c2cccnc2)N2CCOCC2)nc1 (centres undefined),1.67
23,CN1CCN(C)c2cc(NC(=O)c3cc[nH]n3)ccc2C1,95.27

row,SMILES,Percent Effect [%]
1,CS(=O)(=O)c1cc(Cl)cnc1C1CCN(C(=O)C2CC2)CC1,82.8
2,CO[C@H]1CN(C(C)C)C[C@@H]1NC(=O)c1cc(COc2ccccc2)[nH]n1,-19.38
3,CN(CC(=O)N(C)C1CCCCC1)C1CCc2ccccc21 (centres undefined),-4.106
4,CC(C)CN1Cc2cccc(NC(=O)Cc3ccon3)c2C1,-9.701
5,Cc1cccc(CN2CCCC3(CCN(c4cccnc4)C3=O)C2)n1 (centres undefined),-4.562
6,Cc1noc(C)c1CNC(=O)N1Cc2ccccc2N(C)CC1C (centres undefined),7.877
7,Cn1cnc2c1C(COCc1cccnc1)N(Cc1ccccc1)CC2 (centres undefined),2.197
8,O=C(CC1CC1)N[C@@H]1CN(Cc2ccc(F)cc2)C[C@@H]2CCCO[C@@H]21.O=C(O)C(F)(F)F,-7.276
9,O=C(C1CCOc2ccccc2C1)N1Cc2cnn(CCO)c2C1 (centres undefined),-2.46
10,Cc1nc2c(c(=O)n1C)CCN(Cc1cc3cc[nH]c3cn1)CC2,-4.621
11,CCC(=O)NC1CCCN(C(=O)Nc2cc(-c3ccccc3)on2)C1 (centres undefined),-16.23
12,Cc1noc(CCCC(=O)N(CCC(=O)O)Cc2ccc(F)c(F)c2)n1,101.8
13,Nc1c(N2CCOCC2)ncnc1N1CCOCC1,121.8
14,CCC[C@H]1CN(CCS(C)(=O)=O)C[C@@H]1NC(=O)c1cc[nH]n1,-12.34
15,CS(=O)(=O)N1CCOCC12CCN(c1nncs1)CC2,4.354
16,O=C1O[C@@H]2CN(c3ccc(Cl)cn3)C[C@@H]2N1CCc1ccc(F)cc1,15.74
17,O=C(NCc1cc(C2CC2)n(C2CCCC2)n1)C1CC1,118.5
18,Cc1cccc(CN2C[C@@H]3COC[C@]3(COc3ccc(C#N)cn3)C2)n1,-1.985
19,Cc1nc(CN2CCOC3(CCCN(c4nccs4)C3)C2)cs1 (centres undefined),-8.721
20,Cc1noc(C)c1C(C)NC(=O)N1CCC(NC(=O)c2ccsc2)CC1 (centres undefined),-3.825
21,CCc1nc(C2CCCN2C(=O)c2c[nH]c(C)n2)no1 (centres undefined),-5.998
22,NC(=O)CN1CC[C@@]2(O)CCCC[C@H]2[C@@H]1c1ccc2c(c1)OCO2,128.7
23,Cn1ccc(-c2cc(C(=O)N3CCC(C(N)=O)CC3)c3ccccn23)n1,110.4

row,SMILES,Percent Effect [%]
1,CN1CCC(c2cncc(C(=O)NCc3ccc(F)cc3)n2)CC1,172.3
2,CCN(CC)C(=O)CNS(=O)(=O)c1cc(Br)ccc1F,7.808
3,CN(Cc1ccsc1)C(=O)c1nc(N2CCCCC2)ncc1Cl,3.668
4,CC(=O)Nc1nc(-c2ccccc2)c[nH]1,-21.73
5,COC(=O)c1ccc(Cn2nc(C)cc2C)c(F)c1,-8.514
6,N[C@@H]1CC[C@@H](NC(=O)c2ccccc2OC(F)(F)C(F)F)C1,3.993
7,CCc1[nH]c2c(CNc3cncc(C(=O)N(C)C)n3)cc(C)cc2c1C,-3.475
8,CCCn1ncc(-c2ccnc(NC3CC(C)(C)NC(C)(C)C3)n2)c1C,10.1
9,Cc1cccn2c(CNC(C)CO)cnc12 (centres undefined),5.706
10,CN(Cc1nc2c(cnn2C)c(=O)[nH]1)Cc1ccco1,90.92
11,Cc1nc2cc(F)ccc2cc1C(=O)N1CCN(CC(C)O)CC1 (centres undefined),-9.577
12,Cc1ccc(C(=O)N2CCC3(CC2)CC(c2ccccc2)C(=O)N3)o1 (centres undefined),-4.481
13,Cc1cccc(COC[C@@]23CCC[C@@H]2CN(C(=O)Cc2ccco2)C3)n1,13.36
14,Cc1ccsc1C(=O)N1CCn2cnc(COCC3CC3)c2C1,0.0867
15,CCC(CNC(=O)c1nc(=O)[nH][nH]1)Oc1cccc(C(F)(F)F)c1 (centres undefined),-1.128
16,CCn1ncc(C(=O)N2CCCN(CCCc3ccccc3)CC2)c1C,5.21
17,CCN(c1ccc(C(=O)N2CCCC2c2cnn(C)c2)cn1)C(C)C (centres undefined),103.8
18,CCNc1ncc(C(=O)NCCc2ccc(C)c(C)c2)cn1,-6.077
19,CC(=O)NC1CCCN(C(=O)NCc2cccnc2)C1 (centres undefined),121
20,CC(c1cccc(Cl)c1)N(C)CCS(=O)(=O)CCC(N)=O (centres undefined),6.991
21,O=C(O)C(F)(F)F.O=C(O)C(F)(F)F.O=C(O)C(F)(F)F.c1ccc(COC[C@H]2CC[C@H]3[C@H](CCN3Cc3cccnc3)O2)nc1,-5.696
22,CC(C)(C)c1nnc(CN2CCOC(Cn3cncn3)C2)o1 (centres undefined),5.198
23,O=C1CCC(C(=O)NCCOc2ccccc2-c2ccccc2)CN1 (centres undefined),30.95
